# This is a sample that favours compounds with a hit; in the whole collection about 0.82% have one here.
# RecA splice inh: Mtb RecA intein splicing inhibition | P9WHJ3 | cell-free RecA intein splicing, fluorescence | inhibition, % (test concentration not listed) | 0.75% of 290,000 active; in the data active = inhibition above about 30%;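 also: 0% = vehicle wells and 100% = reference inhibitor control wells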
# BioA inh: inhibitors of Mycobacterium tuberculosis BioA enzyme | purified M. tuberculosis BioA enzyme, plate reader | inhibition, % at 9.99 µM | 0.096% of 360,000 active; in the data active = inhibition above about 40%
# FadD28 binding: blocks FadD28 binding to the bisubstrate probe; 0.22% of 360,000 active; AID 588549; inhibition, % at 12.5 µM; fluorescence polarization; in the data active = inhibition above about 8.5%, passing the limit was not always enough
# Mtb UGM inh: blocks M. tuberculosis UGM enzyme. P9WIQ1. AID 504406. purified UGM, fluorescence polarization probe displacement. 0.06% of 320,000 active. inhibition, % at 10 µM; in the data active = inhibition above about 10%, passing the limit was not always enough
# Target sequence (P9WIQ1 whole entry, looked up): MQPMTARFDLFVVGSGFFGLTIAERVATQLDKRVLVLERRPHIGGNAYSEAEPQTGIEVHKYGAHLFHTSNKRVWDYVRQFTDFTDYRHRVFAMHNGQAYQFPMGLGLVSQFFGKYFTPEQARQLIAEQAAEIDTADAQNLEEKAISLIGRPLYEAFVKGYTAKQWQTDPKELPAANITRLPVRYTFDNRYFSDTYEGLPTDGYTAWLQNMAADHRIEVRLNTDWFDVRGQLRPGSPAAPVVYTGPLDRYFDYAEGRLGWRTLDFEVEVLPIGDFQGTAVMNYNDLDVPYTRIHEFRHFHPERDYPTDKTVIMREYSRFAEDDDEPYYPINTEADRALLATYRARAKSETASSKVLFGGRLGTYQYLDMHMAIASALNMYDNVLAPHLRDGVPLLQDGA
# Rv3671c protease: Rv3671c (M. tuberculosis) protease inhibition | P9WHR9 | inhibition, % at 5.96 µM | 0.048% of 320,000 active; in the data active = inhibition above about 38%;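 also: extracellular domain of Rv3671c used as enzyme; 0% = enzyme with DMSO and 100% = no enzyme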
# Yp Topo-I inh: Y. pestis Topo-I inhibition via cleavage products. Y. pestis Topo-I cleavage product accumulation, plate reader. activity, % at 10 µM. 0.064% of 360,000 active. AID 504884; in the data active = activity above about 50%, passing the limit was not always enough
# * = called active by the depositor; ? = inconclusive; · = no result given.
SMILES,RecA splice inh,BioA inh,FadD28 binding,Mtb UGM inh,Rv3671c protease,Yp Topo-I inh
CCOc1cc(/C=N/NC(=O)c2cccnc2)ccc1O,-0.7,40.6*,0.2,0.0,9.1,8.9
O=C([O-])c1cc(-c2ccccc2)cc(-c2ccccc2)[n+]1Cc1ccccc1,3.5,·,·,0.7,-6.1,·
CC(=O)NC1C(=O)N(CCN2CCOCC2)c2ccc(Br)cc21 (centres undefined),50.9*,-1.5,0.0,-1.4,11.2,-2.4
CC(C)(C)c1ccc(NC(=S)NCc2cccs2)cc1,10.4,·,42.1*,-1.3,-4.0,11.9
CC(=O)N[C@@H]1CC[C@H](CC(=O)NCC2CCCCC2)O[C@@H]1CO,·,-0.3,·,·,·,·
CC/C(=N\NC(=O)c1ccccc1O)c1c(O)n(C2CCCCC2)c(=O)[nH]c1=O,22.1,3.8,15.0*,-1.8,15.9,4.1
CCOC(=O)c1cc(C)sc1NC(=O)CSC1=NCCS1,32.4*,0.0,-2.5,-0.6,-7.0,34.8
COc1ccc(S(=O)(=O)N[C@H]2CC[C@@H](CCn3cc(-c4cccc(F)c4)nn3)O[C@H]2CO)cc1,·,6.8,·,·,·,·
CO[C@@H]1CN(C)C(=O)c2ccc(NS(=O)(=O)c3cccc(F)c3)cc2OC[C@@H](C)N(C(=O)Cc2cccnc2)C[C@H]1C,·,1.5,·,·,·,·
CCC(=O)Nc1cccc(-n2nnnc2SCC(=O)c2ccc(C)c(C)c2)c1,0.8,·,10.6*,-1.4,-34.5,11.4
CCOc1cc(C(c2c(C)[nH][nH]c2=O)c2c(C)[nH][nH]c2=O)ccc1OS(=O)(=O)c1ccccc1,97.1*,-1.2,-5.6,2.6,2.7,10.0
C[C@@H]1CN([C@H](C)CO)C(=O)Cc2cc(NC(=O)Cn3cnnn3)ccc2O[C@@H]1CN(C)Cc1ccc2c(c1)OCO2,·,-0.9,·,·,·,·
NS(=O)(=O)c1ccc(N=Nc2c(O)[nH]c(=S)[nH]c2=O)cc1,33.9*,1.2,-3.0,-0.8,-1.1,6.5
CCCN(C)C[C@H]1OCCCC[C@@H](C)Oc2ccc(NS(=O)(=O)c3ccc(F)cc3)cc2C(=O)N([C@@H](C)CO)C[C@H]1C,·,-0.3,·,·,·,·
C[C@@H]1CN([C@@H](C)CO)C(=O)c2cc(NS(=O)(=O)c3ccccc3)ccc2O[C@H]1CN(C)C(=O)Nc1ccc2c(c1)OCO2,·,0.0,·,·,·,·
CCOC(=O)c1cc(C)sc1NC(=O)CSc1nnnn1C,0.1,2.0,-1.4,-2.0,9.2,12.7
CCC(C)NC(=O)c1c(N)n(CC2CCCO2)c2nc3ccccc3nc12 (centres undefined),-78.6,0.4,-4.3,0.3,-40.5,20.9
O=C(O)c1cccc2c1NC(c1cccc([N+](=O)[O-])c1)C1CC(Sc3ccccc3[N+](=O)[O-])C(Cl)C21 (centres undefined),24.6,·,?,·,·,6.2
COc1ccc(CC(=O)O/N=C(\N)Cc2cccc3ccccc23)cc1OC,31.6*,·,-4.3,-0.2,-13.8,1.5
O=C(c1cccnc1)N1C[C@@H]2[C@H](c3ccccc31)[C@H](CO)N2C(=O)Nc1ccccc1F,·,1.6,·,·,·,·
CC1=NN(c2ccccc2)C(=O)/C1=C\C=C\c1ccccc1,0.5,-2.9,0.9,-2.6,2.0,-0.7
N#Cc1ccccc1,·,-0.9,-2.9,0.1,-2.4,-3.0
COc1cccc(NC(=O)Cn2nnc(-c3ccccc3N)n2)c1,2.1,1.7,14.7*,3.5,-10.5,-6.9
COC(=O)CSc1nc(N)c2c3c(sc2n1)C(c1ccccc1)SC(c1ccccc1)C3 (centres undefined),35.8*,·,-3.4,-1.4,-14.3,7.4
CC(=O)Oc1ccc(C(=O)Nc2cccc(C(=O)c3cccc(NC(=O)c4ccc(OC(C)=O)cc4)c3)c2)cc1,3.8,·,-1.7,-0.6,-51.2,7.0
SMILES,RecA splice inh,BioA inh,FadD28 binding,Mtb UGM inh,Rv3671c protease,Yp Topo-I inh
O=C(O)c1ccc2c(c1)C1C(Cl)C(Sc3ccccc3[N+](=O)[O-])CC1C(c1cccc([N+](=O)[O-])c1)N2 (centres undefined),·,17.1,43.2*,·,·,-4.1
Cc1ccc(S(=O)(=O)N2c3ccccc3OCC2c2ccccc2)cc1 (centres undefined),-0.7,-0.8,-0.8,2.0,-20.8,-0.5
COc1ccccc1CNC(c1ccccc1)c1ccccc1,1.3,-2.5,-0.6,2.4,-1.9,28.3
COc1ccccc1C(=O)OCC#CCSc1nnc(-c2cccc3ccccc23)o1,·,-1.5,-1.4,-1.6,-12.9,51.8*
CCc1cccc2c(C(=O)CN3C(=O)NC4(CCCCCC4)C3=O)c[nH]c12,·,-1.1,52.6*,-1.8,-9.8,-16.9
C=CCOc1ccc(/C=C/C(=O)OCC(=O)NCCCc2ccccc2)cc1,-0.6,-0.8,-1.9,·,10.1,52.6*
CCc1cccc2c(C(=O)CN3C(=O)C(=O)N(C4CCCC4)C3=O)c[nH]c12,·,·,14.0*,1.3,5.3,-19.1
O=C(NCCO)c1ccc2nc(-c3ccco3)c(-c3ccco3)nc2c1,12.5,0.8,12.9*,-0.4,8.9,-13.6
COc1cccc2c1C(=O)c1c(O)c3c(c(O)c1C2=O)CC(O)(C(C)=NO)CC3OC1CC(N)C(O)C(C)O1 (centres undefined),·,·,63.3*,·,·,-43.8
CCc1cccc2c(C(=O)CN3C(=O)NC4(CCCCC4)C3=O)c[nH]c12,·,-0.4,13.3*,4.1,-5.2,-9.7
Cc1ccc(NC(=O)CN2C(=O)S/C(=C/c3ccc(-c4cc(C(=O)O)ccc4C)o3)C2=O)cc1C,-89.4,0.3,14.4*,1.6,-12.6,14.7
CC(C)(C)c1[nH]nc2c1C(c1cccnc1)C(C#N)=C(N)O2 (centres undefined),-1.7,-2.4,0.3,-0.9,-6.4,-4.8
COc1ccc(NC(=O)N(C)C[C@H]2Oc3ccc(NS(=O)(=O)c4ccc(OC)cc4)cc3CC(=O)N([C@H](C)CO)C[C@@H]2C)cc1,·,8.1,·,·,·,·
Cc1noc(C)c1S(=O)(=O)Nc1ccc2c(c1)C(=O)N([C@@H](C)CO)C[C@H](C)[C@H](CN(C)C(=O)NC(C)C)OCCCC[C@H](C)O2,·,-1.0,·,·,·,·
O=C(O)c1cccc(NS(=O)(=O)c2ccc3c(c2)C(=O)c2ccccc2C3=O)c1,27.2,·,2.1,2.6,3.6,-3.4
O=C(NCc1ccccc1)c1ccc2c(=O)[nH]c3c(C(=O)NCC4CCCO4)sc(=S)n3c2c1 (centres undefined),-48.5,1.9,23.4*,0.2,2.6,3.9
Cc1ccc(NC(=O)CN2C(=O)N/C(=C/c3cc(C)n(-c4cccc(C(=O)O)c4)c3C)C2=O)cc1,·,·,48.6*,·,·,6.8
O=C(CN1C(=O)NC2(CCOc3ccccc32)C1=O)c1ccc(Cl)s1 (centres undefined),·,0.3,9.6*,-1.3,-5.8,-6.4
O=C(NCC[C@@H]1CC[C@H](NC(=O)C2CCOCC2)[C@@H](CO)O1)c1ccc(F)cc1,·,-1.9,·,·,·,·
CN1CCN(CCCN2c3ccccc3Sc3ccc(Cl)cc32)CC1,3.1,4.3,8.2*,4.4,6.9,-8.4
COc1cc2ccnc(Cc3cccc(OC)c3OC)c2cc1OC,6.4,·,-1.5,-0.2,1.6,9.2
CN(C)c1ccc2cc(S(=O)(=O)O)cc(O)c2c1,·,-4.6,19.3*,·,·,-17.3
COc1ccc(NC(=O)N[C@@H]2CC[C@H](CCNS(=O)(=O)c3ccccc3F)O[C@@H]2CO)cc1,·,-1.9,·,·,·,·
